Pol kappa inh-1 – qHTS for Inhibitors of Polymerase Kappa; purified Pol kappa, fluorescent DNA synthesis assay, 10 min; Potency, µM (top dose mostly 107 µM), without a hit: top-dose activity, negative = inhibition, most hits filed as inhibitors; 400,000 compounds, 0.53% hits; note: potency is the fitted concentration of half-maximal effect; % is set by controls: 0 for no effect and ±100 for the full control effect
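Inhibition of 10 nM Pol kappa is measured by a fluorescent read-out at 0 and 10 min following addition of 50 nM substrate (final), with a 15-min room-temperature compound preincubation.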
Pol beta inh – qHTS Assay for Inhibitors of DNA Polymerase Beta. P06746. Pol beta primer extension/strand displacement, fluorescence kinetic. Potency, µM (top dose mostly 114 µM), inactives show at the top dose activity change, negative = inhibition, actives largely listed as inhibitors. 340,000 compounds, 1.3% hits; note: potency is the fitted concentration of half-maximal effect; % is set by controls: 0 for no effect and ±100 for the full control effect
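10 nM enzyme + cpd, 15 min RT; start with substrate 50 nM final; read 0 min and after 10 min RT. Corrected, normalized data; 4-parameter Hill curve fit.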
WRN inhibitor – qHTS for Inhibitors of WRN Helicase | 360,000 compounds, 0.46% hits | Potency, µM (series often up to 114 µM), for inactives: at the highest dose activity change, negative = inhibition, most hits filed as inhibitors | AID 651768, 2012 | WRN helicase unwinding, fluorescent forked duplex, kinetic; note: potency is the fitted concentration of half-maximal effect; % is set by controls: 0 for no effect and ±100 for the full control effect; nearly all actives have a fitted effect of over 55% in size
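WRN at 20 nM final preincubated with compound 15 min at room temperature; reaction started with 100 nM fluorophore/quencher forked duplex oligonucleotide and 2 mM ATP final. Unwinding followed kinetically by red fluorescence (ex 525, em 598 nm).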
Pol eta inh-1 – qHTS for Inhibitors of Polymerase Eta; 390,000 compounds, 1.2% hits; DNA polymerase eta (Homo sapiens), Q9Y253; Potency, µM (titrated, usually from 114 µM), for the others: at the highest dose activity change, negative = inhibition, usual class: inhibitors; recombinant Pol eta, fluorescent DNA replication assay; note: potency is the fitted concentration of half-maximal effect; % is set by controls: 0 for no effect and ±100 for the full control effect
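Fluorescent replication assay: 50 nM final substrate added after a 15 min room-temperature compound preincubation with 10 nM enzyme. Signal taken at 0 min and again at 10 min.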
Pol iota inh – qHTS for Inhibitors of Polymerase Iota. Pol iota fluorescent replication assay, 10 min. Potency, µM (series often up to 115 µM), for inactives: top-dose activity, negative = inhibition, actives largely listed as inhibitors. 390,000 compounds, 1% hits. AID 588590, 2011; note: potency is the fitted concentration of half-maximal effect
Target sequence (Q9UNA4 whole entry, looked up): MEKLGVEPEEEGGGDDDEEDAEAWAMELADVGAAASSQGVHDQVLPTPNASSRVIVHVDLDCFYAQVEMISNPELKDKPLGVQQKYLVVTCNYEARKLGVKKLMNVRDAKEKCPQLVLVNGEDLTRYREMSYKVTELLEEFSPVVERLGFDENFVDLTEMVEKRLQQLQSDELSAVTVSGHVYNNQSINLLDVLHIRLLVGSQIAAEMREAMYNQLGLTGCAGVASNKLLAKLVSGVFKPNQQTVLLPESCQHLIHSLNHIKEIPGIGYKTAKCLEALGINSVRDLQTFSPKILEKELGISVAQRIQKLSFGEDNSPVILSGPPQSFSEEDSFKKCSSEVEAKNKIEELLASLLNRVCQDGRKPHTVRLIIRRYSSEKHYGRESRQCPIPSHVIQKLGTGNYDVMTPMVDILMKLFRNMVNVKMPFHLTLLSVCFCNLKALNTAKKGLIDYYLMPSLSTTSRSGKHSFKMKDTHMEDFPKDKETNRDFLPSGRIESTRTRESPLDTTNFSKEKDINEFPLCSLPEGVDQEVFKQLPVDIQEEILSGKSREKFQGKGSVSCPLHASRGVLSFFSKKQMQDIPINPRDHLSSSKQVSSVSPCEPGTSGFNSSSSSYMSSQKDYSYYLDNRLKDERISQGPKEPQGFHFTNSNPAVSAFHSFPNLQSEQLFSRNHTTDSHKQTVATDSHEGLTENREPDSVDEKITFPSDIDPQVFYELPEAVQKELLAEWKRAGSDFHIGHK
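Pol iota at 10 nM preincubated 15 min with compounds at room temperature; reaction started with fluorescent substrate, 50 nM final. Fluorescence read kinetically at 0 and 10 min; buffer-only wells as negative control.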
FEN1 inh-1 – qHTS Assay for the Inhibitors of Human Flap endonuclease 1 (FEN1). Potency, µM (titrated, usually from 114 µM), for inactives: at the top dose activity change, negative = inhibition, usual class: inhibitors. AID 588795, 2011. P39748. Recombinant FEN1 flap cleavage, fluorescence, 15 min. 390,000 compounds, 0.35% hits; note: potency is the fitted concentration of half-maximal effect; % is set by controls: 0 for no effect and ±100 for the full control effect; nearly all actives have a fitted effect of over 65% in size
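Quantitative HTS format: each compound was titrated, incubated with 10 nM nuclease for 15 min at room temperature, then challenged with flap substrate at 50 nM final. Signal change over 15 min gave concentration–effect curves.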
GALK confirm – Confirmation Assay for Inhibitors of Human Galactokinase (GALK); purified GALK, Kinase-Glo ATP depletion luminescence; 150 compounds, 70% hits; shares compounds with Pol eta inh-1; Potency, µM (titrated, usually from 115 µM), for inactives: top-dose activity, negative = inhibition, hits mostly inhibitors; AID 2015, 2009
Redox cycling – Confirmatory Assay for Inhibitors of Human Galactokinase (GALK): Phenol-HRP redox assay counterscreen. shares compounds with Pol eta inh-1. Phenol red-HRP H2O2 redox cycling, absorbance 600 nm. Potency, µM (titrated, usually from 115 µM), inactives show at the highest dose activity change, negative = H2O2 signal, usual class: inhibitors. 150 compounds, 40% hits. AID 2035, 2009
HEK293 tox – Secondary Assay for Inhibitors of Human Galactokinase (GALK): HEK-293 Cell Viability Assay. shares compounds with Pol eta inh-1. HEK-293 viability, ATP luminescence (CellTiter-Glo), 24/48 h. Potency, µM (titrated, usually from 46.1 µM), without a hit: at the highest dose activity change, negative = cytotoxicity, actives largely listed as inhibitors. 170 compounds, 10% hits. AID 2547, 2010; note: potency is the fitted concentration of half-maximal effect; % is set by controls: 0 for no effect and ±100 for the full control effect
Pol kappa inh-2 – qHTS for Inhibitors of Polymerase Kappa: Confirmatory Assay for Cherry-picked Compounds | shares compounds with Pol eta inh-1 | purified Pol-kappa, fluorescent strand-displacement substrate | Potency, µM, actives largely listed as inhibitors | 920 compounds, 76% hits | AID 720501, 2013; note: potency is the fitted concentration of half-maximal effect
Pol eta inh-2 – qHTS for Inhibitors of Polymerase Eta: Confirmatory Assay for Cherry-picked Compounds; Pol eta primer extension, TAMRA/BHQ fluorescence, 10 min; shares compounds with Pol eta inh-1; Potency, µM, usual class: inhibitors; 2,600 compounds, 64% hits; note: potency is the fitted concentration of half-maximal effect
FEN1 inh-2 – qHTS Assay for the Inhibitors of FEN1: Confirmatory Assay for Cherry-picked Compounds; shares compounds with FEN1 inh-1; FEN1 flap cleavage, TAMRA/BHQ2 fluorogenic DNA substrate; Potency, µM, most hits filed as inhibitors; 880 compounds, 79% hits; note: potency is the fitted concentration of half-maximal effect; nearly all actives have a fitted effect of over 60% in size
* hit, by the source's call; ? = inconclusive; nt = not tested or not shown; [ ] = dose if it differs, or a comment. Compounds with a hit are over-represented: about 2.4% of the library has one in this group of screens. Calls come from the whole dose curve; as a rule, active = well fitted curve in the direction sought with a large enough effect; inconclusive = small, poorly fitted or top-dose-only effect, or another doubt; inactive = no such curve, though single readings can be large; an effect the other way counts as inactive or inconclusive.

SMILES | Pol kappa inh-1 | Pol beta inh | WRN inhibitor | Pol eta inh-1 | Pol iota inh | FEN1 inh-1 | Pol eta inh-2 | others
C[C@]12CCC3C(CC[C@H]4C[C@@H](O)CC[C@]34C)C1CC[C@@H]2OC(=O)[C@H](N)CCCCN (some centres undefined) | 0.5% | nt | 0.8%[11.6 µM] | -3.7% | 15.9% | ? | nt | FEN1 inh-2=42.6*
COc1cc(/C=C/c2nc3ccccc3c(=O)n2-c2ccccc2O)ccc1O | -5.3% | -4.7% | -11.2% | -25.3% | 118.0% | -14.9% | nt
C[C@]12CCC3C(CC[C@H]4C[C@H](O)CC[C@]34C)[C@@H]1CC[C@@H]2C(=O)CO (some centres undefined) | 3.9%[19.4 µM] | nt | nt | nt | nt | nt | nt
CC(C)Oc1cccc(C(=O)C2CCCN(Cc3ccon3)C2)c1 (centres undefined) | -5.9% | 0.2% | -10.8% | -16.7% | 34.3% | -13.4% | nt
O=C1NC(=O)C2C1C1(Cl)C(Cl)=C(Cl)C2(Cl)C1(Cl)Cl (centres undefined) | -3.7% | nt | 0.6% | -1.3% | -9.1% | -14.7% | nt
Clc1ccc(C(c2ccc(Cl)cc2)n2cc[n+](CC(OCc3ccc(Cl)cc3Cl)c3ccc(Cl)cc3Cl)c2)cc1 (centres undefined) | -11.7%[60.1 µM] | 1.4%[57.1 µM] | ? | ? | ? | 79.4µM* | nt | Pol kappa inh-2=67*
Cc1cc(N2CCCC2)ccc1C=C(C#N)C#N | 5.9% | -22.7% | ? | -29.8% | 33.2% | -0.7% | nt
Cc1ccc(S(=O)(=O)Cc2ccc(C(=O)N3CCC4(CC3)OCCO4)o2)cc1 | ? | 10µM* | ? | 12.6µM* | ? | -2.2% | ?
COc1cc([C@@H]2c3cc4c(c(O)c3C[C@H]3COC(=O)[C@@H]32)OCO4)cc(OC)c1OC | -0.3% | nt | nt | nt | 22.1% | -10.8% | nt
COc1cc(O)c(C(=O)O)c(-c2cc(O)c(O)cc2C)c1 | ? | 20µM* | -9.1% | 10µM* | ? | ? | ?
O=C(c1ccc2c(c1)N(Cc1cccc(F)c1)C(=O)c1ccccc1S2)N1CCC2(CC1)OCCO2 | -5.3%[60.1 µM] | 22.4µM* | nt | ? | -18.3% | -20.5% | ? | Pol kappa inh-2=?
C[C@@H]1C[C@H](C)C[C@H](C)[C@@H](O)CC(=O)O[C@H]([C@H]2CCC[C@H]2C(=O)O)C/C=C/C=C(/C#N)[C@H](O)[C@@H](C)C1 | 13.0%[60.1 µM] | nt | nt | nt | nt | nt | nt
CNC(=O)O/N=C/C(C)(C)S(C)=O (centres undefined) | -13.0% | nt | nt | nt | -0.1% | -9.9% | nt
COCOC1CCC2C3CCC4=CC(=O)CCC4=C3C=CC12C (centres undefined) | ? | nt | -6.0%[11.6 µM] | ? | 28.2µM* | -12.2% | ?
CCCOc1ccc2[nH]cc(C3=CCNCC3)c2n1 | -13.2%[19.4 µM] | nt | nt | nt | nt | nt | nt
N#CC(C#N)=Cc1ccc(C=C(C#N)C#N)cc1 | -36.8% | ? | ? | 44.7µM* | ? | 4.5% | ? | FEN1 inh-2=95.3*
O=C(c1ccc2c(c1)N(Cc1ccc(F)cc1Cl)C(=O)c1ccccc1S2)N1CCC2(CC1)OCCO2 | -9.0%[60.1 µM] | -7.1% | nt | -12.7% | 14.0% | 7.4% | nt
NC(=NCCc1ccc(I)cc1)SCCCc1cnc[nH]1 | 0.4%[19.4 µM] | nt | nt | nt | nt | nt | nt
O=C1NC(=O)N(Cc2ccccc2)C(=O)/C1=C\C=C\c1ccco1 | 35.5µM* | 20µM* | 50.1µM* | 17.8µM* | 15.8µM* | ? | 75.7* | FEN1 inh-2=?
O=C(O)C1C(C(=O)O)C2(Cl)C(Cl)=C(Cl)C1(Cl)C2(Cl)Cl (centres undefined) | 79.4µM* | nt | 2.0%[11.6 µM] | -5.9% | 44.7µM* | 6.5% | ?
Cc1ccccc1N1C(=O)NC(=O)/C(=C\c2cnn(-c3ccccc3)c2)C1=O | -4.9% | 15.8µM* | ? | 22.4µM* | -6.2% | -13.3% | ?
C/C1=C/C(=O)O[C@@H]2C[C@@H](CC[C@H](C)/C=C\CC1)O[C@@](O)(C1CSC(=O)N1)C2 (some centres undefined) | 11.3%[60.1 µM] | nt | nt | nt | nt | nt | nt
COC(=O)/C=C/C(=O)N[C@@H]1CC[C@@]2(O)[C@H]3Cc4ccc(O)c5c4[C@@]2(CCN3CC2CC2)[C@H]1O5 | 4.9%[19.4 µM] | nt | nt | nt | nt | nt | nt
O=c1oc2ccccc2c(O)c1C(c1ccc([N+](=O)[O-])cc1)c1c(O)c2ccccc2oc1=O | ? | 50.1µM* | ? | 20µM* | ? | -20.7% | nt | GALK confirm=26.6µM*;Redox cycling=5.2%;HEK293 tox=-1.7%
CCOP(=S)(OCC)Oc1ncn(-c2ccccc2)n1 | 17.0%[60.1 µM] | nt | nt | nt | nt | nt | nt
O=c1[nH]c(O)c(N=Nc2ccc(S(=O)(=O)N3CCOCC3)cc2)c(=O)[nH]1 | -12.6% | ? | -10.1% | -24.1% | -12.8% | -4.4% | nt
